Screening results as filed in PubChem.
An excerpt weighted towards active compounds, which were near 1.3% of everything screened.
Glioma ERSR ind: qHTS for Inducers of the Endoplasmic Reticulum Stress Response (ERSR) in Human Glioma: qHTS | U87-MG GRP78 promoter luciferase reporter, 16 h | Potency, µM, inactives show top-dose activation, hits mostly activators | 420,000 tested, 0.02% active | AID 602332, 2012; note: potency is the fitted concentration of half-maximal effect; series mostly up to about 76 µM; % of control where 0% means no effect; nearly all actives have a fitted effect of over 35% in size
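Stably transfected U87-MG glioma cells carrying a GRP78-based luciferase sensor; 16 h compound incubation. Luminescence end-point read 10 min after Bright-Glo addition at room temperature.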
TRPML1 inh: qHTS for Inhibitors of the Human Mucolipin Transient Receptor Potential 1 (TRPML1). Mucolipin-1 (Homo sapiens), Q9GZU1. TRPML1-inducible cells, Ca2+ dye fluorescence, FDSS; stronger effect = lower value; inhibition of EC80 agonist-evoked calcium signal. activity change, negative = inhibition, % (concentration not given with the values). 390,000 tested, 0.02% active. AID 624415, 2012; in the data active = activity change below about -50%; inconclusive = between about -30% and that limit;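 note: stimulus is agonist 54-4 at its EC80 concentration; % is set by controls: 0 for no effect and ±100 for the full control effect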
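Tet-induced TRPML1-DL cells loaded with Ca8 no-wash calcium dye were read kinetically on FDSS. Compound addition was followed by EC80 agonist 54-4 (4 uM final); inhibition was read over 110 s.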
TRPML1 ag: qHTS for Agonists of the Human Mucolipin Transient Receptor Potential 1 (TRPML1) | activation, % (no concentration beside the values) | TRPML1-expressing cells, Ca2+ dye fluorescence, FDSS | 410,000 tested, 0.12% active | Mucolipin-1 (Homo sapiens), Q9GZU1 | AID 624414, 2012; in the data active = activation above about 50%; inconclusive = mostly about 30% to 49%; note: 0% is about no effect
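Tet-induced TRPML1-DL cells, 1,500 per well, cultured overnight, were loaded with a no-wash Ca2+ dye for 45–90 min. Calcium fluorescence was recorded on the FDSS for 110 s after compound addition, before the EC80 agonist (4 uM 54-4) was added.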
Vif-APOBEC3F blk: qHTS for Inhibitors of Vif-A3F Interactions: qHTS; HeLa A3F-eYFP + Vif (tagged APOBEC3F with the HIV-1 protein that degrades it), YFP fluorescence increase; Potency, µM (doses to about 46.1 µM), for inactives: at the top dose activity, negative = active; 390,000 tested, 0.2% active; AID 602313, 2012; note: potency is the fitted concentration of half-maximal effect; % of control where 0% means no effect; nearly all actives have a fitted effect of over 65% in size
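HeLa cells stably expressing Vif plus C-terminally eYFP-tagged A3F were seeded, incubated overnight at 37 deg C, dosed with compound, incubated overnight again at 37 deg C. Yellow fluorescence (Ex 488/Em 500-530) reported blocked Vif-mediated A3F-eYFP degradation.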
Vif-APOBEC3G blk: qHTS for Inhibitors of Vif-A3G Interactions: qHTS | DNA dC->dU-editing enzyme APOBEC-3G (Homo sapiens), Q9HC16 | HeLa A3G-eYFP + Vif (tagged APOBEC3G with the HIV-1 protein that degrades it), YFP fluorescence, overnight | Potency, µM (doses to about 46.1 µM), without a hit: top-dose activity, negative = active, usual class: inhibitors | 410,000 tested, 0.076% active | AID 602310, 2012; note: potency is the fitted concentration of half-maximal effect; % is set by controls: 0 for no effect and ±100 for the full control effect; nearly all actives have a fitted effect of over 60% in size
Target sequence (Q9HC16 whole entry, looked up): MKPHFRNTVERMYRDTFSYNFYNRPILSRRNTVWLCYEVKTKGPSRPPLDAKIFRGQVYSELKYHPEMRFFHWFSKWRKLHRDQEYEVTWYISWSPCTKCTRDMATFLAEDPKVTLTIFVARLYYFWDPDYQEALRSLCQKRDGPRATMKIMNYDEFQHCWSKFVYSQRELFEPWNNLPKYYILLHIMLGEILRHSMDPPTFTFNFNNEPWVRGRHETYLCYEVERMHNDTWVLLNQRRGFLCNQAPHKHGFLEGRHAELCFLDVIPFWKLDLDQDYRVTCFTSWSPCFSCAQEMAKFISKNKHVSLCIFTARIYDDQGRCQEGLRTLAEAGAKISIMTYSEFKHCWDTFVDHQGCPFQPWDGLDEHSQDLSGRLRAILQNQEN
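Read-out is eYFP fluorescence (Ex 488/Em 500-530) from Vif-expressing HeLa A3G-eYFP cells; more signal means A3G escaped Vif-mediated degradation. Cells plated overnight, compound pinned in, incubated overnight at 37 deg C.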
ALOX12 inh: Primary qHTS assay for inhibitors of human arachidonate 12S-lipoxygenase (ALOX12): Round 2; Polyunsaturated fatty acid lipoxygenase ALOX12 (Homo sapiens), P18054; purified 12hLO, xylenol orange hydroperoxide absorbance; Potency, µM (doses to about 108 µM), for inactives: at the top dose activity change, negative = inhibition, hits mostly inhibitors; 580,000 tested, 1.1% active; note: potency is the fitted concentration of half-maximal effect; % is set by controls: 0 for no effect and ±100 for the full control effect
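Purified human 12hLO (150 nM final) in 25 mM Hepes, 0.01% Triton X-100, pH 7.0 was preincubated 15 min at room temperature with compound. Then 40 uM arachidonic acid was added, 30 min. Hydroperoxide was read by Fe-XO absorbance ratio 573/405 nm.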
* marks the source's active call; other numbers are inactive results; ? = inconclusive; · = not tested or not shown; ! = a repeat was not active; [ ] = dose if it differs, or a comment. Unless noted, calls come from the whole dose curve; as a rule, active = well fitted curve in the direction sought with a large enough effect; inconclusive = small, poorly fitted or top-dose-only effect, or another doubt; inactive = no such curve, though single readings can be large; an effect the other way counts as inactive or inconclusive.

SMILES	Glioma ERSR ind	TRPML1 inh	TRPML1 ag	Vif-APOBEC3F blk	Vif-APOBEC3G blk	ALOX12 inh
NCCCCn1ccnc1	·	·	·	·	·	-14.2%
CC1CCN(S(=O)(=O)c2ccc(NC(=S)NC(=O)c3ccc(Cl)cc3)cc2)CC1	-6.0%	-17.6	-0.3	-4.4%	-0.1%	14.1µM*
CN(C)c1ccc(/C=C/c2ccnc3ccccc23)cc1C=O	-4.8%	·	-0.1	·	7.08µM*	·
Cc1ccc(NC(=O)/C=C/c2cccs2)cc1C	·	·	·	·	·	-0.2%
CCC1(c2ccc(C)cc2)NC(=O)N(Cc2ncc(-c3ccccc3)o2)C1=O (stereo not drawn)	·	·	·	·	·	-5.5%
Brc1ccc(-c2ccc(CNc3ncn[nH]3)o2)cc1	·	·	·	·	·	16.1%
CS(=O)(=O)Nc1cccc(-c2cncnc2NCc2ccccc2)c1	-2.9%	·	·	·	·	39.8µM*
Fc1ccc2nc3[nH]c4ccccc4c3nc2c1	2.1%	17.5	1.0	?	1.41µM*	0.0%
CC(C)c1ccc(O)c(NC(=S)NC(=O)c2ccc3c(c2)OCO3)c1	3.6%	2.7	0.3	-8.3%	1.0%	12.6µM*
CC(C)[C@H](NC(=O)C12CC3CC(CC(C3)C1)C2)C(=O)O	·	·	·	·	·	56.2µM*
CC(C)(C)C(=O)Nc1cccc(NC(=O)C2CCN(c3nc4ccccc4o3)CC2)c1	·	·	·	·	·	-0.8%
O=C(CC[C@@H]1CNC(=O)[C@@H]2C[C@H](NC(=O)c3ccccc3)CN12)NCc1ccc(F)cc1	·	·	·	·	·	31.6µM*
COc1ccc(C(=O)Nc2ccc(NC(=O)c3cccs3)cn2)cc1	-1.6%	-24.2	0.5	-0.3%	1.1%	?
O=C1C=CC(=O)C(C2=C3C(=O)N(CCc4ccccc4)CC(=O)N3CCC2)=C1	-14.2%	-7.6	-0.1	3.1%	?	39.8µM*
O=C(NCCN1CCC(n2c(=O)[nH]c3ccccc32)CC1)c1ccc(F)cc1Cl	·	·	-0.6	·	·	1.12µM*
CC1=CC(=O)C(C(=O)/C=C/c2ccc(C)s2)C(=O)O1 (stereo not drawn)	·	·	·	·	·	14.1µM*
Cc1ccc(NC(=O)CN2C(=O)C3(SCC(=O)N3c3ccc(C)cc3)c3ccccc32)cc1 (stereo not drawn)	·	·	·	·	·	0.4%
NS(=O)(=O)c1ccc(N/N=C/C=C/c2ccccc2[N+](=O)[O-])c([N+](=O)[O-])c1	·	·	·	·	·	-27.9%
S=C(NC(=NCc1ccccc1)c1ccccc1)Nc1ccccc1	·	·	·	·	·	14.1µM*
c1cn2c(NC3CCCCC3)c(-c3ccc(SC4CCCCC4)cc3)nc2cn1	-0.3%	-1.0	-0.6	-6.4%	-7.7%	?
Nc1ccccc1OCc1cccnc1	·	·	·	·	·	-3.3%
CN(C)c1ccc(/C=C(/C(=O)c2ccc(Cl)cc2Cl)n2cncn2)cc1	-5.5%	-13.8	?	?	12.6µM*	-10.0%
CC(=O)N/N=C/C1=CCC2CC1C2(C)C (stereo not drawn)	-0.4%	23.1	0.1	20.7%	2.6%	0.2%
CC(=O)Nc1cccc(NC(=O)c2cccc3c(=O)c(C)c(-c4ccccc4)oc23)c1	·	·	·	·	·	3.0%
Oc1ccc2nnc3c(Br)cnn3c2c1	-0.9%	0.0	86.7*	-19.2%	-0.6%	-9.6%
SMILES	Glioma ERSR ind	TRPML1 inh	TRPML1 ag	Vif-APOBEC3F blk	Vif-APOBEC3G blk	ALOX12 inh
CC(C)c1ccc(NC(=O)CSc2nc3ccccc3nc2N2CCCC2)cc1	-0.9%	6.3	0.3	0.8%	0.1%	6.31µM*
COc1ccc2c(c1)c1ccc3c(c1n2C)C(=O)C=CC3=O	-2.7%	5.2	1.1	?	-8.9%	0.708µM*
Cc1ccc(-c2nc(CC(=O)N(C)CC(=O)Nc3ccc(F)cc3)cs2)c(C)c1	·	·	·	·	·	-13.1%
S=c1sscc1-c1ccccc1	-0.9%	4.4	-1.1	-21.5%	0.4%	5.62µM*
CCOC(CNC(=O)CSCc1nc(-c2ccc(C)cc2)oc1C)OCC	·	·	·	·	·	44.4%
CCN(CC)c1ccc(/C=C2\C(=O)c3ccc(C(=O)O)cc3C2=O)cc1	1.9%	-15.5	77.8*	?	-4.9%	7.2%
CCOc1ccc(N(C)c2ccc(/C=C3/SC(=S)NC3=O)cc2)cc1	-2.0%	27.1	?	?	?	-25.8%
Cc1nonc1NC(=O)CSc1nc2c(C)cccc2cc1C#N	4.2%	5.6	3.4	7.94µM*	?	-5.7%
CCCCNC(=O)c1cnc(Cc2c[nH]c3ccccc23)c(I)c1	·	·	·	·	·	39.8µM*
CCN1/C(=C/c2ccc3cc(C)ccc3[n+]2CC)Sc2cc(C)c(C)cc21	-12.5%	2.0	16.5	?	?	50.1µM*
O=C(CSc1nnc(-c2cccnc2)n1Cc1ccco1)N1c2ccccc2Sc2ccccc21	-2.1%	-3.0	-0.4	-4.9%	0.0%	31.6µM*
N#Cc1c(-c2cccs2)nc(SCC(=O)c2cccs2)[nH]c1=O	-2.6%	-11.0	1.4	1.3%	-14.5%	10µM*
S=c1nc(-c2cc(Cl)ccc2Cl)[nH][nH]1	-0.8%	-0.6	1.0	-7.4%	0.4%	10µM*
Cc1cc(Cl)ccc1OCC(=O)Nc1ccccc1N1CCOCC1	-4.8%	-12.0	75.5*	5.4%	-7.0%	0.0%
COc1ccccc1-[n+]1c(C)cc(/C=C2\Sc3ccccc3N2C)cc1C	-9.1%	-11.9	65.0*	?	?	-7.7%
Cc1ccc2c(/C=C/c3ccc(N(C)C)cc3)ccnc2c1	3.4%	·	16.9	·	?	·
O=C(CCC1CCCC1)Nc1cccc2ccccc12	·	·	·	·	·	-0.2%
COc1ccc(-c2nn(Cc3nc(-c4ccccc4Br)no3)c(=O)c3ccccc23)cc1	·	·	·	·	·	5.7%
N#C/C(C(=O)N1CCCCC1)=C1\Nc2ccccc2S1	-1.1%	-0.2	1.5	-4.7%	-2.4%	0.0%
Cc1ccccc1NC(=O)c1sc2nc3c(c(-c4ccco4)c2c1N)CCC3	-6.6%	11.7	-0.9	?	12.6µM*	24.6%
CC(=O)OCCCCCCCCCCC[N+]1(C)CCCCC1	-3.7%	10.1	0.4	1.1%	2.9%	?
CC(CNC(=O)c1ccc2cc[nH]c2c1)c1ccccc1 (stereo not drawn)	·	·	·	·	·	24.0%
